# From PubChem BioAssay (NCI)
# This is part of a sample that, as a whole, favours compounds with a hit. Of some 79,000 tested, about 15% had one in any assay. A number with no mark means an inactive call. Active and inactive are the calls of the source. No stated cut-off is given here; in the data, active means growth inhibition above about 70%; inactive means the rest.
# Experiments:
# [1] = NCI Yeast Anticancer Drug Screen. Data for the rad50 strain (AID 155);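 further: 0% = growth of vehicle-only cultures of the same strain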; details: S. cerevisiae rad50 strain growth inhibition, active compounds read high
# In short: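 Cells are treated with compound, grown, and their growth is then scored against vehicle-only cultures of the same repair-deficient yeast strain.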
# [2] = NCI Yeast Anticancer Drug Screen. Data for the mec2-1 strain (AID 157); details: S. cerevisiae mec2-1 strain, active compounds read high
# In short: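 Strain: mec2-1 (DNA repair/cell cycle alteration). Compound exposure, then growth measured; inhibition expressed relative to vehicle.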
# [3] = NCI Yeast Anticancer Drug Screen. Data for the sgs1 mgt1 strain (AID 161);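 further: 0% = growth of cultures given vehicle only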; details: S. cerevisiae sgs1 mgt1 strain, active compounds read high
# In short: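 Test agents were incubated with a DNA-repair-mutant yeast strain. Growth was then read and compared against vehicle-treated controls.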
# [4] = NCI Yeast Anticancer Drug Screen. Data for the cln2 rad14 strain (AID 165);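 further: 0% = growth equal to vehicle treated cultures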; details: S. cerevisiae cln2 rad14 strain, active compounds read high
# In short: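 Compounds are applied to the cln2 rad14 yeast strain, and growth is then compared with that of vehicle-treated cultures to give inhibition.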
# [5] = NCI Yeast Anticancer Drug Screen. Data for the bub3 strain (AID 167); details: S. cerevisiae bub3 mutant strain, active compounds read high
# In short: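 Part of a panel of yeast mutants defective in DNA damage repair or cell cycle regulation. Each strain is grown with compound, and inhibition is calculated relative to solvent-treated cultures.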
# [6] = NCI Yeast Anticancer Drug Screen. Data for the mlh1 rad18 strain (AID 175); details: S. cerevisiae mlh1 rad18 strain growth inhibition, active compounds read high
# In short: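 Read-out is yeast growth inhibition, calculated against vehicle-only controls. The compound was applied to a strain engineered with DNA damage repair alterations.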
# [7] = at 5.0 µM (retest, dose inferred, filed as 0.5)
# [8] = at 50.0 µM (retest, dose inferred, filed as 5.0)
SMILES,"growth inhibition [1, 7]","growth inhibition [1, 8]",growth inhibition ([1]; at 50.0 µM),"growth inhibition [2, 7]","growth inhibition [2, 8]",growth inhibition ([2]; at 50.0 µM),"growth inhibition [3, 7]","growth inhibition [3, 8]",growth inhibition ([3]; at 50.0 µM),"growth inhibition [4, 7]","growth inhibition [4, 8]",growth inhibition ([4]; at 50.0 µM),"growth inhibition [5, 7]","growth inhibition [5, 8]",growth inhibition ([5]; at 50.0 µM),"growth inhibition [6, 7]","growth inhibition [6, 8]",growth inhibition ([6]; at 50.0 µM)
C/C(C=C(C#N)C#N)=C\c1ccc([N+](=O)[O-])cc1,-9%,67%,78.2% (active),-16%,67%,70.4% (active),-1%,40%,64.8%,36%,60%,55.5%,15%,81% (active),64.8%,-3%,89% (active),67.3%
O=c1sc(=S)[nH]c2ccccc12,-3%,10%,76.8% (active),6%,43%,69.1%,3%,41%,78.9% (active),-4%,3%,71.5% (active),-1%,7%,67.5%,16%,31%,72.2% (active)
C#CC(C)(C)OC(C)=O,-2%,26%,69.9%,0%,0%,19.2%,-1%,5%,69.5%,2%,0%,5.75%,1%,4%,35.6%,-1%,4%,76.6% (active)
C=CCN1CCC(OC(=O)C(O)(/C=C\CC)C2CCCC2)CC1 (stereo not given),19%,61%,68.8%,13%,40%,48.9%,37%,63%,70.2% (active),17%,75% (active),62.8%,12%,83% (active),61.6%,7%,67%,59.5%
Clc1nc(Cl)nc(N2CCCc3ccccc32)n1,-24%,78% (active),69.1%,-10%,78% (active),70.9% (active),-19%,67%,85.9% (active),22%,56%,74.7% (active),-10%,91% (active),79% (active),2%,82% (active),74.3% (active)
C/C(=N\NC(=S)N1CCCCCC1)c1ccccn1,88% (active),99% (active),91.5% (active),86% (active),99% (active),92.6% (active),77% (active),99% (active),92.3% (active),67%,98% (active),89.7% (active),87% (active),99% (active),92.1% (active),90% (active),98% (active),92% (active)
CCOC(=O)c1c(N2CCCC2)nsc1Nc1ccc(F)cc1,-3%,90% (active),91.8% (active),-1%,93% (active),87.2% (active),13%,90% (active),92% (active),2%,75% (active),45%,1%,92% (active),94.8% (active),-2%,88% (active),93.5% (active)
CN1C=COC1N=C1CCCCC1 (stereo not given),13%,10%,-24.2%,-1%,-5%,-7%,-2%,17%,-5.2%,11%,0%,16.6%,18%,10%,-13%,-13%,6%,-32.1%
Cc1csc2[n+]1C(=O)/C(=C\c1ccc([N+](=O)[O-])cc1)S2,30%,74% (active),69.6%,21%,71% (active),56.2%,32%,80% (active),50.3%,7%,67%,57.5%,26%,76% (active),46.9%,24%,82% (active),78.3% (active)
Cn1c2c(c3nc(N)nc(N)c3c1=O)CCc1ccccc1-2,6%,21%,72.8% (active),0%,31%,26.3%,8%,39%,69.5%,-2%,37%,42.8%,-1%,39%,68.5%,0%,36%,44.4%
O=C1C=CC(=O)c2c(O)c(N3CCC[C@@H]3CO)c(Cl)c(O)c21,20%,65%,30.1%,30%,64%,41.5%,25%,52%,51.2%,19%,36%,30.2%,21%,29%,72.2% (active),26%,71% (active),4.25%
CC1/C(=N\O)CC(c2ccccc2)N(C)C1c1ccccc1 (stereo not given),96% (active),96% (active),98.2% (active),96% (active),98% (active),98.2% (active),96% (active),97% (active),97.7% (active),58%,78% (active),83.5% (active),94% (active),96% (active),98% (active),95% (active),97% (active),97.7% (active)
Clc1nnc(Cl)s1,3%,36%,29.1%,8%,54%,21.6%,2%,67%,19.4%,1%,9%,25.9%,5%,72% (active),23.9%,5%,53%,18.9%
CC1=C/C(=C\C=C2/N(C)c3c(C)cccc3C2(C)C)C(=O)c2ncccc21,28%,98% (active),94.2% (active),28%,99% (active),29.7%,19%,98% (active),70.8% (active),9%,98% (active),24.6%,49%,98% (active),64.6%,45%,98% (active),63.2%
O=CC(=C\c1ccco1)/C(C=O)=C\c1ccco1,11%,25%,18.1%,7%,44%,5.45%,11%,63%,13%,2%,15%,33.9%,-6%,33%,-23.6%,21%,86% (active),71.9% (active)
O=C(NNc1ccccc1)C(O)C(=O)C(O)C(O)C(O)CO (stereo not given),1%,27%,9.45%,-1%,8%,21.9%,9%,6%,61.8%,-2%,14%,-14.1%,8%,34%,80% (active),5%,28%,75.2% (active)
CC(O)CCc1nc2ccccc2[nH]1 (stereo not given),3%,-4%,17.3%,2%,-3%,3.15%,-1%,0%,-1.3%,2%,27%,57.2%,3%,6%,-6.65%,0%,-8%,11.7%
CCCCCCCCN(CCCCCCCC)CC(O)c1cc(OCC)nc2ccccc12 (stereo not given),2%,96% (active),97.8% (active),4%,97% (active),97.7% (active),4%,96% (active),97.4% (active),3%,96% (active),93.5% (active),9%,97% (active),97.8% (active),9%,95% (active),96.8% (active)
C[n+]1c(-c2ccc(/C=N\NC(=O)c3cccc(C(=O)N/N=C/c4ccc(-c5cn6ccccc6[n+]5C)cc4)c3)cc2)cn2ccccc21,-14%,99% (active),98% (active),27%,99% (active),98.5% (active),0%,99% (active),98.2% (active),-4%,99% (active),97.7% (active),15%,99% (active),98% (active),-14%,99% (active),98.5% (active)
COc1ccc(C2=NN(c3ccccc3)C[N+](c3ccc(C)cc3)=N2)cc1,6%,98% (active),97.5% (active),-14%,99% (active),98.2% (active),-3%,98% (active),98.5% (active),12%,98% (active),97.9% (active),-1%,99% (active),98.2% (active),13%,98% (active),97.8% (active)
